Screening results as filed in PubChem.
Mac1 fbg inh – CD11b/CD18-fibrinogen binding inhibition; P05107+P11215; K562 CD11b/CD18 adhesion to fibrinogen, ATPlite luminescence; Mn2+ added to activate the integrin; inhibition, % at 10 µM; hit rate 0.54% among 93,000; AID 1497;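 active = primary inhibition of 50% or more at 10 µM, then 40% or more on retest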
CYP2C9 act – activators of human CYP2C9. P11712. activation factor at 5 µM. hit rate 1.4% among 96,000. recombinant CYP2C9, luciferin-H conversion, luminescence; hits give high values; factor 1 = untreated enzyme, 0 = blocked. AID 1024;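 active = activation factor of 2 or more for CYP2C9 at a 5 µM dose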;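 also: 0 = sulfaphenazole-blocked wells and 1 = vehicle-only wells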
Mac1 fbg enh – CD11b/CD18-fibrinogen binding enhancement | P05107+P11215 | K562 CD11b/CD18 adhesion to fibrinogen, ATPlite luminescence | activation, % at 10 µM | hit rate 0.07% among 93,000;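 active = 10 µM primary screen giving 50% or more activity, confirmed by 40% or more on retest at that dose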
CYP2C19 activ – increases human CYP2C19 enzyme activity; P33261; recombinant CYP2C19, luciferin-H EGE luminescence; hits give high values; 0 = fully inhibited enzyme, 1 = untreated enzyme; activation factor at 5 µM; 96,000 tested, under 10 active; AID 1025;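 active = activation factor of at least 2 at 5 µM in the primary screen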;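 also: 0 = wells with 2.5 mM tranylcypromine and 1 = vehicle-only wells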
Target sequence (P33261 whole entry, looked up): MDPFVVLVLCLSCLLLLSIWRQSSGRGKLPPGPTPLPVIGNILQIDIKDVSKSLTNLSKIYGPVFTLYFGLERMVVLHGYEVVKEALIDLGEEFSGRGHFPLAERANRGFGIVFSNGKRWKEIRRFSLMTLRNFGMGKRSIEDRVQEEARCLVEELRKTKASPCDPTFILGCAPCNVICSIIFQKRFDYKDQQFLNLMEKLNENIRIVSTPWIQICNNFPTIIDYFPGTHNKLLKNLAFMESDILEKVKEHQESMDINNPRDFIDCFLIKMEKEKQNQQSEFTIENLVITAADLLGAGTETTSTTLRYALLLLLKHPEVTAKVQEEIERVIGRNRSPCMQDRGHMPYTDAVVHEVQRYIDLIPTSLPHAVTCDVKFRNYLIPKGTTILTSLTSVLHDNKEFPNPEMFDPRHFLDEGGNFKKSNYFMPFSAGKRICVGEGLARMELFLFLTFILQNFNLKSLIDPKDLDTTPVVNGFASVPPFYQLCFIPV
CYP2C9 inhib – blocks human cytochrome P450 2C9 | CYP2C9 Supersomes, luciferin-H conversion, luminescence | P11712 | inhibition, % at 5 µM | AID 777 | hit rate 20% among 96,000;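 active = blocking of liver enzyme CYP2C9 beyond about 50% at 5 µM, limit read from the data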
CYP2C19 inh – inhibitors of human CYP2C19; P33261; CYP2C19 Supersomes, luciferin-H EGE luminescence, 30 min; inhibition, % at 5 µM; hit rate 21% among 96,000; AID 778;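 active = CYP2C19 inhibition above a set limit at 5 µM in the primary screen, cut at about 50% in these data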;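 also: plate controls were negative control wells for no effect and 2.5 mM tranylcypromine positive control for full effect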
* marks the source's active call; other numbers are inactive results; / = no result shown. Compounds with a hit are over-represented: about 28% of the library has one in this group of screens.

SMILES	Mac1 fbg inh	CYP2C9 act	Mac1 fbg enh	CYP2C19 activ	CYP2C9 inhib	CYP2C19 inh
CC(C)n1c(=S)[nH]c2c1c(=O)[nH]c(=O)n2C	13.2	0.9	16.3	1	8.9	4.4
COc1cc2c(C(=O)N3CCN(Cc4ccc5c(c4)OCO5)CC3)cn(C)c(=O)c2cc1OC	-4.4	1	-2.7	0.9	2.6	11.3
COC(=O)c1ccccc1NC(=O)CN(CCc1ccccc1)S(C)(=O)=O	-13.0	0.9	-2.3	0.5	7.3	52.5*
Cc1ccc(-n2nnnc2SCC(=O)N2CC(=O)Nc3ccccc32)cc1	5.3	1.5	-0.5	0.5	-47.8	51.5*
CSc1nsc(SCc2ccc(Cl)cc2)n1	/	0.9	/	0.2	13.1	81.7*
c1ccc2c(c1)ncn2CCCCOc1ccc2c(c1)CCC2	82.0*	0.9	-4.0	0.8	12.9	24.2
Cc1csc2nc(CNS(=O)(=O)c3ccc4c(c3)OCCO4)cn12	-37.2	1.1	-0.3	0.4	-13.9	63.6*
CCOC(=O)c1c(NC(=O)CC2SC(N)=NC2=O)sc2c1CCCC2 (configuration not stated)	/	0.4	/	0.8	63.9*	18.1
CCSc1nnc(NC(=O)CSc2nc3c(c(=O)n2C)SC(C)C3)s1 (configuration not stated)	-1.3	0.4	-1.0	0.7	62.5*	33.9
Cc1c(NC(=O)C(C)Sc2nnc(-c3ccccc3)o2)c(=O)n(-c2ccccc2)n1C (configuration not stated)	-5.2	1.1	-3.7	0.3	-11.4	70.2*
O=C(Nc1ccccc1)O/N=C/c1ccccc1Cl	-29.6	0.7	3.2	0.6	28.2	40.3
COc1cc2c(cc1NC(=O)CN(C)Cc1ccc(OC)c(OC)c1)oc1ccccc12	13.5	/	-0.1	/	/	/
Cc1cc(Nc2c(C)n(C)n(-c3ccccc3)c2=O)n2c(nc3ccccc32)c1C#N	-0.3	0.6	-1.0	0.7	39.6	26.6
Cc1ccc(Cn2ncc3c(N4CCN(Cc5ccc(Cl)cc5)CC4)ncnc32)cc1	98.2	0.7	-9.9	0.9	33.5	9.4
COc1ccc(OC)c(-c2cc(C(=O)Nc3c(C)nn(Cc4ccc(Cl)cc4)c3C)no2)c1	7.4	0.7	-1.2	0.6	32.9	36.8
O=C(c1cc2ccccn2n1)N1CCN(c2ccccn2)CC1	2.5	0.8	-3.0	0.5	18.0	54.9*
O=C1C(=C(c2ccccc2)c2ccccc2)Nc2ccccc21	7.4	0.1	-5.2	0.4	89.1*	63.6*
CCOc1cc(CN2CCOCC2)cc(C(C)=O)c1	-9.0	0.9	-1.8	0.7	6.0	30.7
O=C(OCc1ccccc1)C1CCCN1C(=O)c1ccccc1[N+](=O)[O-] (configuration not stated)	9.7	0.8	-1.2	0.6	20.0	35.4
CCCSc1nnc2n(Cc3ccccc3)c(=O)c3c4c(sc3n12)CCC4	-4.7	1.2	6.4	1.2	-17.5	-20.4
CCOc1ccc(N(CC(=O)NCc2ccc(F)cc2)S(=O)(=O)c2c(C)noc2C)cc1	-6.9	1	-0.1	0.7	-2.5	34.4
CCCCc1ccc(C2C(C#N)=C(N)SC(N)=C2C#N)s1	100.2*	0	-10.8	0.3	98.9*	67.8*
O=S(=O)(c1ccc2c(c1)OCCO2)N1CCC(n2nnc3cc(C(F)(F)F)ccc32)CC1	10.4	1.5	-0.1	0.1	-52.2	93.5*
Cc1cc(C(=O)CNCc2ccco2)c(C)n1-c1ccc(F)cc1	-6.7	0.7	-0.1	0.5	27.6	51.1*
O=C1C(C=NCc2cccnc2)=C(O)c2ccccc21	27.8	0.9	-4.0	1	5.2	4.5
SMILES	Mac1 fbg inh	CYP2C9 act	Mac1 fbg enh	CYP2C19 activ	CYP2C9 inhib	CYP2C19 inh
COC(=O)c1ccc(C2C(C(=O)Nc3ccc(C)cc3C)=C(C)Nc3ncnn32)cc1 (configuration not stated)	-0.7	0.7	3.8	0.4	25.2	61.7*
Cc1ccc(-c2csc3nc(C)n(-n4c(C)ccc4C)c(=O)c23)o1	10.5	0.8	1.4	0.2	22.4	79.1*
C/C=C/c1ccc(Oc2nnnn2-c2ccc(C(N)=O)cc2)c(OC)c1	-18.7	0.6	6.4	0.7	40.4	34.9
O=C(Nc1cccc(-c2cnc3ccccc3n2)c1)c1cccc(NC(=O)c2ccco2)c1	18.1	0.2	25.7	0.3	75.4*	69.3*
COCCSc1ccccc1C(=O)N1CCOCC1	2.6	1	-0.6	1.1	4.9	-13.2
Brc1ccccc1OCCCn1cnc2ccccc21	-15.9	0.4	0.0	0.4	60.0*	58.2*
O=C(c1ccc(Cl)c(S(=O)(=O)N2CCCCCC2)c1)N1CCN(c2ccccn2)CC1	29.6	0.4	-4.3	0.7	56.8*	25.2
CCN(CC)c1nc2ccccc2nc1C(C#N)C(=O)NCCc1ccccc1 (configuration not stated)	7.1	0.5	20.1	0.9	54.2*	12.8
